In the library only some 15% were active in any assay of this set; here they are far more common.
ALOX12 inh: Primary qHTS assay for inhibitors of human arachidonate 12S-lipoxygenase (ALOX12): Round 2; Potency, µM (top dose mostly 108 µM), usual class: inhibitors; AID 1671190, 2021; Polyunsaturated fatty acid lipoxygenase ALOX12 (Homo sapiens), P18054; hit rate 1.1% among 580,000; purified 12hLO, xylenol orange hydroperoxide absorbance
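Hydroperoxide product was detected by ferrous iron/xylenol orange as the 573 to 405 nm absorbance ratio. Arachidonic acid at 40 uM (final) was turned over for 30 min at room temperature by 150 nM human 12hLO, pH 7.0 Hepes buffer, after 15 min compound preincubation.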
TDP1 cell noCPT: qHTS for Inhibitors of human tyrosyl-DNA phosphodiesterase 1 (TDP1): qHTS in cells in absence of CPT; DT40 Tdp1-/- hTDP1 cells, no CPT, ATP luminescence, 48 h; Potency, µM (series often up to 46.2 µM), hits mostly inhibitors; hit rate 15% among 420,000; AID 686978, 2013; also: nearly all actives have a fitted effect of over 55% in size
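Chicken DT40 Tdp1-/- cells stably complemented with human TDP1 were seeded at 400 cells/well with DMSO in place of 20 nM camptothecin. After compound pinning, cells grew at least 48 hr at 37 °C; viability read by CellTiter-Glo luminescence.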
VP16 counter: VP16 counterscreen qHTS for inhibitors of ROR gamma transcriptional activity. Drosophila S2 Gal4-VP16 UAS-luciferase, luminescence, 20 h. Potency, µM (titrated, usually from 53.6 µM), usual class: inhibitors. hit rate 3.5% among 310,000. AID 2546, 2010;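 also: Gal4-VP16 expression switched on by copper sulfate through the metallothionein promoter; nearly all actives have a fitted effect of over 50% in size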
TDP1 cell CPT: qHTS for Inhibitors of human tyrosyl-DNA phosphodiesterase 1 (TDP1): qHTS in cells in presence of CPT; chicken DT40 Tdp1-/-;hTDP1 cells + 20 nM CPT, ATP luminescence, 48 h; Potency, µM (top dose mostly 46.2 µM), most hits filed as inhibitors; hit rate 12% among 420,000; also: nearly all actives have a fitted effect of over 55% in size
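Cell growth measured by CellTiter-Glo luminescence after a minimum 48 h, 37 C compound exposure with 20 nM CPT in Tdp1-knockout DT40 cells stably expressing hTDP1, seeded 400/well; qHTS titration format.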
RORgamma inh: qHTS for inhibitors of ROR gamma transcriptional activity; Nuclear receptor ROR-gamma (Mus musculus), P51450; Drosophila S2 Gal4-RORgamma UAS-luciferase reporter, 20 h; Potency, µM (doses to about 53.6 µM), hits mostly inhibitors; hit rate 5.4% among 310,000; AID 2551, 2010; also: nearly all actives have a fitted effect of over 60% in size
Target sequence (P51450 whole entry, looked up, the tested form may be a part): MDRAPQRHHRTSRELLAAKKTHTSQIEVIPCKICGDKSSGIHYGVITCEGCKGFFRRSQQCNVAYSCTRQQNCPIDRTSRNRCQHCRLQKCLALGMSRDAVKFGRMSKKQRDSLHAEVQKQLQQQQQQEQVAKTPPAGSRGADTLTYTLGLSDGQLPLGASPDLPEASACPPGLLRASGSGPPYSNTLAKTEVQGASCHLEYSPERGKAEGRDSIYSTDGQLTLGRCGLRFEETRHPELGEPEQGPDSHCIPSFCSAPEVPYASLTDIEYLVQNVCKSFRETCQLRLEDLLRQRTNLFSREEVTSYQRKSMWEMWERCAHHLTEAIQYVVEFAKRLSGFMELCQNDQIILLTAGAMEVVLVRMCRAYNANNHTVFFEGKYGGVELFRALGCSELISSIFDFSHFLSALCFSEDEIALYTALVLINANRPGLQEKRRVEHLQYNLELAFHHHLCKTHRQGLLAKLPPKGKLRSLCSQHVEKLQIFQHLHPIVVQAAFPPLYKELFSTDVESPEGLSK
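Compounds are pin-transferred onto Drosophila Schneider cells expressing a copper-inducible Gal4–ROR gamma transactivation domain fusion. After 1 hr, copper sulfate is added to 700 uM final; luciferase is read 20 hr later.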
ELG1 repair inh: qHTS screen for small molecules that inhibit ELG1-dependent DNA repair in human embryonic kidney (HEK293T) cells expressing luciferase-tagged ELG1 | hit rate 2.3% among 330,000 | HEK293T ELG1-luciferase reporter, luminescence, 16 h; DNA damage induced by 5-fluorouridine | Potency, µM (top dose mostly 46.1 µM), most hits filed as inhibitors; also: nearly all actives have a fitted effect of over 55% in size
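Cells (2,000 per well) received 5-fluorouridine plus test compound or DMSO and were incubated 16 hr at 37 °C, 5% CO2. Luciferase activity was read by luminescence 30 min after ONE-Glo addition; signal suppression marked inhibition of damage-induced ELG1 function.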
Large screens that a line does not name were inactive. Calls follow the shape of the dose curve; as a rule, active = well fitted curve in the direction sought with a large enough effect; inconclusive = small, poorly fitted or top-dose-only effect, or another doubt; inactive = no such curve, though single readings can be large; an effect the other way counts as inactive or inconclusive.

O=C(/C=C/c1ccccn1)c1ccc(Br)cc1O	ALOX12 inh inconclusive, TDP1 cell noCPT 18µM, TDP1 cell CPT 21µM
CN1CCC(NCCC(c2ccc(F)cc2)c2ccc(Cl)cc2)CC1 (configuration not stated)	TDP1 cell noCPT 5.8µM, VP16 counter inconclusive, TDP1 cell CPT 5.8µM, RORgamma inh inconclusive, ELG1 repair inh inconclusive
O=c1cc(CN2CCCCC2)c2ccccc2o1	ALOX12 inh inconclusive (no result: VP16 counter, RORgamma inh, ELG1 repair inh)
CC[C@]12c3[nH]c4ccc(OC)cc4c3CCN1C(=O)C(CC(=O)NCCCOC)C[C@@H]2C(=O)N1CCN(C(=O)C2CC2)CC1 (some centres not stated)	TDP1 cell CPT inconclusive (no result: VP16 counter, RORgamma inh)
COc1ccc(C(=O)CC(=O)C(=O)Nc2ccc(Cl)cc2)cc1	TDP1 cell noCPT 21µM, VP16 counter 13µM, TDP1 cell CPT inconclusive, RORgamma inh 7.1µM, ELG1 repair inh inconclusive
COc1ccc(Oc2c(C)oc3cc(OCC(=O)N4CCCC4)ccc3c2=O)cc1	none (no result: TDP1 cell noCPT, VP16 counter, TDP1 cell CPT, RORgamma inh, ELG1 repair inh)
CCn1c(SCC(=O)NCc2ccc(CN3CCOCC3)cc2)nnc1-c1cccc(Cl)c1	none (no result: TDP1 cell noCPT, VP16 counter, TDP1 cell CPT, RORgamma inh, ELG1 repair inh)
Cc1cc(C)c(S(=O)(=O)NCC(c2cccnc2)N2CCN(Cc3ccccc3)CC2)c(C)c1 (configuration not stated)	TDP1 cell noCPT inconclusive, TDP1 cell CPT inconclusive
COc1cc(NC(=O)c2cc(-c3ccccc3Cl)on2)cc(OC)c1OC	TDP1 cell noCPT 2.9µM, TDP1 cell CPT 2.9µM, ELG1 repair inh 9.2µM
CCOc1ccc(N(CC)C(=O)C(=O)c2c(C)n(C)c3ccccc23)cc1	none (no result: TDP1 cell noCPT, VP16 counter, TDP1 cell CPT, RORgamma inh, ELG1 repair inh)
O=C(c1cc(-c2cccs2)nc2ccccc12)N1CCN(S(=O)(=O)c2ccccc2)CC1	TDP1 cell noCPT inconclusive, TDP1 cell CPT inconclusive, ELG1 repair inh 16µM
CCOc1ccccc1C(=O)NC1CCN(c2cnn(CCOC)c(=O)c2)CC1	none (no result: TDP1 cell noCPT, VP16 counter, TDP1 cell CPT, RORgamma inh, ELG1 repair inh)
COc1ccc(C(=O)O)cc1N1C(=O)Nc2ccccc2N1O	ALOX12 inh 45µM
CC(=O)N1CCC(Cc2ccc(C(=O)NCc3cn[nH]c3C)cc2)CC1	none (no result: TDP1 cell noCPT, VP16 counter, TDP1 cell CPT, RORgamma inh, ELG1 repair inh)
COc1cc(OC)c2c(-c3ccccc3)cc(=O)oc2c1C(CC(=O)N1CCOCC1)c1ccc(N(C)C)cc1 (configuration not stated)	TDP1 cell noCPT inconclusive, TDP1 cell CPT inconclusive, RORgamma inh inconclusive, ELG1 repair inh inconclusive
CC(=O)Oc1ccc(C(=O)Nc2ccccc2C(=O)Nc2ccc(C(=O)O)cc2)cc1	ALOX12 inh 4.47µM
COC(=O)c1cc(C(=O)c2c(C)cc3ccccn23)cc([N+](=O)[O-])c1	ALOX12 inh inconclusive, TDP1 cell noCPT 12µM, TDP1 cell CPT 8.2µM
Cc1ccc(NC(=O)c2cc(S(=O)(=O)Nc3ccc(C)cc3)cs2)cc1	ALOX12 inh inconclusive, TDP1 cell noCPT 23.1µM, TDP1 cell CPT 23.1µM (no result: VP16 counter, RORgamma inh, ELG1 repair inh)
Cc1ccc(/C(N)=N/OC(=O)N2CCOCC2)cc1	TDP1 cell noCPT inconclusive, VP16 counter inconclusive, TDP1 cell CPT 18.4µM
COCCn1c(C)cnc1CC1CCCN(C(=O)c2ccnn2C)C1 (configuration not stated)	none (no result: TDP1 cell noCPT, VP16 counter, TDP1 cell CPT, RORgamma inh, ELG1 repair inh)
Cc1nnc2sc(-c3ccc(CNC(=O)C(C)(C)Oc4ccc(Br)cc4)cc3)nn12	none (no result: TDP1 cell noCPT, VP16 counter, TDP1 cell CPT, RORgamma inh, ELG1 repair inh)
O=C(NCc1cccs1)c1ccc2c(c1)sc1nc(-c3ccccc3)cn12	ALOX12 inh inconclusive, TDP1 cell noCPT 23µM, TDP1 cell CPT 18µM (no result: VP16 counter, RORgamma inh, ELG1 repair inh)
CC(=O)c1cccc(NC(=O)c2cc(-c3cccs3)on2)c1	ELG1 repair inh inconclusive
COc1ccccc1NC(=O)N1CCc2cc(OC)c(OC)cc2C1CNC(=O)C(C)C (configuration not stated)	none (no result: TDP1 cell noCPT, VP16 counter, TDP1 cell CPT, RORgamma inh, ELG1 repair inh)
O=C(Nc1ccc(Cl)c(S(=O)(=O)N2CCOCC2)c1)c1cc2ccccc2oc1=O	TDP1 cell noCPT inconclusive, TDP1 cell CPT inconclusive, ELG1 repair inh inconclusive (no result: VP16 counter, RORgamma inh)
COc1ccc(CCNC(=O)c2nnn3c2COC(c2ccc(C)cc2)C3)cc1OC (configuration not stated)	none (no result: TDP1 cell noCPT, VP16 counter, TDP1 cell CPT, RORgamma inh, ELG1 repair inh)
CCN(CC)c1ccc(C=Nc2ccccc2)c(O)c1	ALOX12 inh inconclusive, TDP1 cell noCPT inconclusive, TDP1 cell CPT inconclusive
CCN(CC)CCOC(=O)c1ccc(NC(=O)c2nn(-c3ccc(C)cc3)c(=O)c3c2c2ccccc2n3C)cc1	ALOX12 inh inconclusive, TDP1 cell noCPT 0.58µM, TDP1 cell CPT 1.2µM (no result: VP16 counter, RORgamma inh, ELG1 repair inh)
CCOc1cc(C2/C(=C(/O)c3ccc(OC(C)C)cc3)C(=O)C(=O)N2CCCOC)ccc1O (configuration not stated)	ALOX12 inh 20µM, ELG1 repair inh inconclusive
Cc1ccc(-c2cc(C(=O)Nc3nncs3)c3ccccc3n2)cc1	none (no result: TDP1 cell noCPT, VP16 counter, TDP1 cell CPT, RORgamma inh, ELG1 repair inh)
COc1cc2c3c(c1)c(C1=NC(=S)NC1=O)c(O)n3C(C)(C)C=C2C	none
CCN1C(=O)[C@H]2[C@@H](c3ccc(-c4cc(C(C)=O)cs4)cc3)N[C@@](Cc3ccccc3)(C(=O)OC)[C@H]2C1=O	TDP1 cell noCPT inconclusive, TDP1 cell CPT inconclusive (no result: VP16 counter, RORgamma inh)
